Many of the other results were omitted from the sample, so hits are more common in it than they were.
Marburg entry inh – blocks Marburg virus binding to or entry into cells | Marburg virus pseudotyped entry inhibition, cell reporter | Potency, µM (titrated, usually from 37.8 µM), inactives show top-dose activity change, negative = inhibition, most hits filed as inhibitors | actives 1.8% (n = 300,000) | AID 540276; calls by dose curve; tested in HEK293 cells; also: potency is read from the fitted curve at half-maximal effect; % is scaled to controls: 0 for no effect and ±100 for the full control effect
CHX counter – counter-screen for Shiga toxin inhibitors: cycloheximide protein synthesis inhibition. cell reporter, cycloheximide protein synthesis inhibition counterscreen. max response, %. actives 12% (n = 300,000); in the data active = max response mostly above about 13%, no sharp cut-off; inactive = mostly below about 14%; also: read at 38.3 µM for the half of the compounds with a filed dose; 0% is about no effect
Lassa entry inh – Lassa virus entry inhibition; actives 1.2% (n = 300,000); AID 540256; Lassa virus pseudotype entry inhibition, cell reporter; Potency, µM (top dose mostly 37.9 µM), for inactives: at the top dose activity change, negative = inhibition, most hits filed as inhibitors; calls by dose curve; tested in HEK293 cells; also: potency is read from the fitted curve at half-maximal effect; % is scaled to controls: 0 for no effect and ±100 for the full control effect; nearly all actives have a fitted effect of over 50% in size
Shiga toxin inh – blocks Shiga toxin action in Vero cells | Vero cells, Shiga toxin protein synthesis inhibition reporter | inhibition, % at 38.7 µM | actives 9.2% (n = 290,000); in the data active = inhibition mostly above about 28%, no sharp cut-off; inactive = mostly below about 43%; also: 0% is about no effect
AMA1 RON2 block – disrupts binding of P. falciparum AMA1 to RON2 | AlphaScreen AMA1-biotinylated RON2 peptide binding | Potency, µM (top dose mostly 58.2 µM), inactives show at the highest dose activity change, negative = inhibition, usual class: inhibitors | actives 0.2% (n = 360,000); active = well fitted inhibition curve with a large enough effect; inconclusive = small, poorly fitted or top-dose-only effect; inactive = no such curve, though single readings can be large or run the other way;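 also: potency is read from the fitted curve at half-maximal effect; 0% = vehicle wells and -100% = peptide control; nearly all actives have a fitted effect of over 45% in size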
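AMA1 (3D7) with his tag at 25 nM final met compounds first, then biotinylated RON2 peptide at 25 nM; detection used donor plus acceptor beads, 10 µg/mL apiece, read by AlphaScreen after 30 min at room temperature.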
* hit, by the source's call; ? = inconclusive; · = no result shown; + = active, no number; [ ] = another dose, or the depositor's remark.

SMILES	Marburg entry inh	CHX counter	Lassa entry inh	Shiga toxin inh	AMA1 RON2 block
COc1ccc(NC(=O)[C@@H](NC(=O)c2ccccc2)C(C)C)cc1S(=O)(=O)N1CCCCC1	0.11µM*	1	-2%	11	1%
O=C(CN1C(=O)c2ccccc2S1(=O)=O)c1cccc(Br)c1	?	1	1.3µM*	-8	0%
Cc1ccc(NC(=O)Cn2c(=O)n(Cc3ccccc3)c(=O)c3c2c2cc(C)ccc2n3C)cc1	·	·	19%[46.1 µM]	·	·
N=C1S/C(=C\c2ccc(-c3cccc(Cl)c3)o2)C(=O)N1c1nccs1	3.2µM*	9	?	10	71%
CCc1ccccc1N(C(=O)c1ccco1)C(C(=O)NC1CCCC1)c1cccnc1 (stereo not given)	?	-4	?	7	21%
COc1ccc([C@]23Cc4ccccc4C(O2)C2=C(CC4(CCCCC4)OC2=O)O3)cc1	·	37*	·	+	·
ClC(Cl)(Cl)c1nc(N/N=C/c2ccncc2)c2ccccc2n1	?	9	12%[46.1 µM]	-6	16%
CSc1cc(CS(=O)(=O)c2ccccc2)nc(-c2ccccc2)n1	-5%[46.1 µM]	-2	8%[46.1 µM]	-1	-3%
O=C(C=Cc1cccs1)c1cccs1	-6%[46.1 µM]	·	8%[46.1 µM]	·	-12%
CC(C)(C)C(=O)CSc1ncnc2sc3c(c12)CCC3	3%	44*	2%	67*	12%
CC(C)OCCCNC(=O)C(=O)Nc1ccc2nc3n(c(=O)c2c1)CCCCC3	13%[46.1 µM]	·	16%[46.1 µM]	·	·
CC(C)[C@H]1C(C#N)=C(N)Oc2n[nH]c(C(C)(C)C)c21	-10%	·	·	·	·
CCN(CC)S(=O)(=O)c1ccc(C(=O)Nc2nc3ccc(Cl)cc3s2)cc1	·	·	3%[46.1 µM]	·	·
COc1ccc(-n2nc3ccccc3n2)cc1	23%	24*	1%	53	20%
Cc1ccc(C2CC(C(F)(F)F)n3ncc(C(=O)NCc4ccco4)c3N2)cc1 (stereo not given)	?	-3	16%	-6	-5%
CN(C)c1c(F)cc(C(=O)NCc2ccccc2)cc1F	·	20*	·	5	-1%
Oc1ccccc1C1CC(c2cccs2)=NC(c2ccc(Cl)cc2)N1 (stereo not given)	·	37*	·	50*	-3%
O=C(Nc1ccc(Cl)cc1)c1ccc2ncsc2c1	·	46*	·	123*	0%
COc1ccccc1C(=O)Nc1ccccn1	14%	36*	?	60*	10%
O=C(CCc1ccccc1)Nc1ccc2c(c1)C(=O)OC2	-7%	10*	?	29	18%
COC(=O)c1ccc(CN2C(=O)[C@]3(OCCC=C[C@@H]3C)c3c(Br)cccc32)cc1	-7%[14.2 µM]	·	·	·	·
COc1ccccc1N1CCN(CC(=O)Nc2sccc2C#N)CC1	?	13	10%	-16	-2%
CC1CCCC/C1=N\NC(=S)Nc1ccccc1 (stereo not given)	·	18*	·	30	73%
Cc1nc2c(=O)n(-c3ccc(F)c(Cl)c3)nc(C)c2s1	10%	-2	2%	-6	4%
Cc1ccc(-n2ncc3c(NCc4cccnc4)ncnc32)cc1C	?	45*	-23%[46.1 µM]	115*	14%
SMILES	Marburg entry inh	CHX counter	Lassa entry inh	Shiga toxin inh	AMA1 RON2 block
Cc1c(/C(O)=C2\C(=O)C(=O)N(CCN(C)C)C2c2ccco2)cnn1-c1ccccc1 (stereo not given)	8%	30*	-2%	67*	-7%
Cc1n[nH]c(=S)n1/N=C/c1ccc(OCc2ccc(Cl)cc2)cc1	6%	3	18%	4	70%
Cc1ccc(C)c(N2CCN(C(=O)CN3C(=O)c4ccccc4C3=O)CC2)c1	-7%	1	-1%	-19	-10%
CCCOc1ccc(/C=N/NC(=O)c2ccc3c(c2)OCO3)c(OCCC)c1	-13%[46.1 µM]	1	1%	24	0%
Cc1sc2ncnc(N/N=C/c3ccc(O)cc3)c2c1C	?	16	?	16	42%
C/C(=N\NC(=O)COc1ccc(C(C)(C)C)cc1)c1ccc(N2CCOCC2)cc1	13%	24*	1.3µM*	-30	105%
CCOC(=O)Cc1csc(NC(=S)NC(=O)c2ccccc2Br)n1	?	20*	3%	14	38%
CC(=O)NC(Cc1c[nH]c2ccccc12)C(=O)N1CCN(S(=O)(=O)c2ccccc2)CC1 (stereo not given)	?	·	-4%	·	-4%[11.6 µM]
CCOC(=O)Cc1csc(NC(=O)c2c(C)noc2C)n1	·	·	·	·	15%
O=C(c1ccc(Cl)c(S(=O)(=O)N2CCCC2)c1)N1CCN(c2ccccc2F)CC1	-16%[46.1 µM]	12	?	-6	-14%
COCCNC(=O)c1ccc2c(c1)ncn2-c1cccc(C)c1	·	15*	·	30	0%
N#Cc1ccsc1NC(=O)c1cccc([N+](=O)[O-])c1	-8%[46.1 µM]	23*	0%	52*	-1%
O=c1c2ccccc2nc(-c2ccc(-c3ccccc3)cc2)n1-c1ccncc1	?	26*	2%	21	-5%
Cc1cc(Cl)c(S(=O)(=O)N2CCN(c3ccc(F)cc3)CC2)cc1OCC(=O)NC1CCCCC1	10µM*	-3	?	-12	3%
CCOC(=O)C1Nc2ccc(Br)cc2C2C=CCC12 (stereo not given)	-3%[46.1 µM]	-2	-16%[46.1 µM]	-19	-20%
COc1cccc(-c2nc(COc3ccc(Cl)cc3Cl)no2)c1	2%	14*	·	14	44%
CC1CCc2nc(NC(=O)Nc3ccc4c(c3)OCO4)sc2C1 (stereo not given)	?	45*	?	91*	-13%
CCCCc1cc(=O)oc2cc(C)c(CN3CCCC3)c(O)c12	-28%	-2	-4%	17	-11%
O=C(NCCOc1ccc(F)cc1)C1CCC(=O)N(CCN2CCOCC2)C1 (stereo not given)	0%	-4	4%	-22	2%
COc1cccc(/C=C2/SC(=S)N(CCC(=O)N3CCOCC3)C2=O)c1	5µM*	-4	?	-4	3%
O=C(/C=C/c1cccnc1)c1ccc(F)c(F)c1	7.1µM*	-3	12%[46.1 µM]	16	0%
Cn1nnc2c[n+](CC(=O)c3ccc4ccccc4c3)cc(Br)c21	11µM*	15*	?	29	17%
CCOCC(=O)Nc1ccc(Br)c(C)c1	?	32*	24%	76*	-3%
CC(=O)Nc1ccc2c(c1)ncn2-c1ccccc1	?	49*	3%	56*	-19%
O=C(CC(=O)c1c(F)cccc1Cl)c1ccccc1O	?	55*	?	52*	37%
SMILES	Marburg entry inh	CHX counter	Lassa entry inh	Shiga toxin inh	AMA1 RON2 block
CN(C)S(=O)(=O)c1cccc(NC(=O)COC(=O)/C=C/c2ccc3c(c2)OCO3)c1	9%[46.1 µM]	16*	-11%[46.1 µM]	71	2%
CC(OC(=O)c1ccccc1C(=O)N(C)c1ccccc1)C(=O)Nc1ccccc1[N+](=O)[O-] (stereo not given)	1%	·	-12%	·	-13%
CNCCc1ccccn1	5%	-2	4%	0	-2%
CCCCCCCCC[n+]1cccc2c3ccccc3ccc21	2µM*	-2	2.8µM*	-15	1%
CC1=CC(Cc2ccc(C)cc2)C(=O)N=N1 (stereo not given)	0%	·	·	·	·
COc1ccc(OC)c(NS(=O)(=O)c2ccc3[nH]c(=O)[nH]c3c2)c1	·	·	·	·	21%
COc1cc(/C=C/C(=O)OCC(=O)NCC(=O)Nc2cccc(C)c2C)ccc1OC(F)F	·	·	·	·	2%

Compound activity deposited in PubChem by National Center for Advancing Translational Sciences (NCATS).
